# Laboratory results from PubChem BioAssay (NCATS).
# Inconclusive results are not listed. The source made the active and inactive calls. Unless noted, calls come from the whole dose curve; as a rule, active = well fitted curve in the direction sought with a large enough effect; inconclusive = small, poorly fitted or top-dose-only effect, or another doubt; inactive = no such curve, though single readings can be large; an effect the other way counts as inactive or inconclusive.
# Assays:
# [1] = qHTS for differential inhibitors of proliferation of Plasmodium falciparum line Dd2 (AID 1882); conditions: Potency: Plasmodium falciparum Dd2 proliferation inhibition; note: potency is the fitted concentration of half-maximal effect; nearly all actives have a fitted effect of over 65% in size
# How it was run: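 SYBR Green I DNA fluorescence read-out, ex 485/em 535 nm. Signals were normalized to 0.29 uM artemisinin and DMSO wells, then corrected using vehicle-only plates flanking each stack. Parasite growth ran 72 h in erythrocytes before lysis.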
# [2] = qHTS for differential inhibitors of proliferation of Plasmodium falciparum line W2 (AID 1883); conditions: Potency: Plasmodium falciparum W2 proliferation inhibition;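 note: potency is the fitted concentration of half-maximal effect; parasites grown with compound for 72 h before lysis and staining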
# [3] = qHTS for differential inhibitors of proliferation of Plasmodium falciparum line HB3 (AID 1886); conditions: Potency: Plasmodium falciparum HB3 proliferation inhibition;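 note: potency is the fitted concentration of half-maximal effect; parasites grown with compound for 72 h before SYBR Green readout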
# [4] = molecular target: Ferritin light chain (Equus caballus) (UniProt P02791); experiment: qHTS Validation Assay for Identification of Novel General Anesthetics (AID 2323); note: % is set by controls: 0 for no effect and ±100 for the full control effect
# Chain of Ferritin light chain (Equus caballus) (P02791 2-175 limits assumed): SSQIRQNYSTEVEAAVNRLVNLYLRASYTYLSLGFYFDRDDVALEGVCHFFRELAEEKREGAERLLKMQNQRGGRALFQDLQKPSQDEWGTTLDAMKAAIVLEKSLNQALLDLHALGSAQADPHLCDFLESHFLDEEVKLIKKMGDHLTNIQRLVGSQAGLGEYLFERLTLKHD
# How it was run: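 Competitive displacement of profluorescent 1-aminoanthracene (1-AMA, 50% saturated solution in PBS) from 10 uM horse-spleen apoferritin. Compounds incubated 10 min at room temperature; fluorescence read at 380 nm excitation/535 nm emission, normalized to free 1-AMA and complex, fitted with four-parameter Hill equation.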
# [5] = molecular target: ATP-dependent DNA helicase Q1 (Homo sapiens) (UniProt P46063); experiment: qHTS Validation Assay for Inhibitors of RecQ-Like Dna Helicase 1 (RECQ1) (AID 2353);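 note: plate controls were DMSO vehicle for no effect and enzyme-free control for full effect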
# Chain of ATP-dependent DNA helicase Q1 (Homo sapiens) (P46063 whole entry, looked up): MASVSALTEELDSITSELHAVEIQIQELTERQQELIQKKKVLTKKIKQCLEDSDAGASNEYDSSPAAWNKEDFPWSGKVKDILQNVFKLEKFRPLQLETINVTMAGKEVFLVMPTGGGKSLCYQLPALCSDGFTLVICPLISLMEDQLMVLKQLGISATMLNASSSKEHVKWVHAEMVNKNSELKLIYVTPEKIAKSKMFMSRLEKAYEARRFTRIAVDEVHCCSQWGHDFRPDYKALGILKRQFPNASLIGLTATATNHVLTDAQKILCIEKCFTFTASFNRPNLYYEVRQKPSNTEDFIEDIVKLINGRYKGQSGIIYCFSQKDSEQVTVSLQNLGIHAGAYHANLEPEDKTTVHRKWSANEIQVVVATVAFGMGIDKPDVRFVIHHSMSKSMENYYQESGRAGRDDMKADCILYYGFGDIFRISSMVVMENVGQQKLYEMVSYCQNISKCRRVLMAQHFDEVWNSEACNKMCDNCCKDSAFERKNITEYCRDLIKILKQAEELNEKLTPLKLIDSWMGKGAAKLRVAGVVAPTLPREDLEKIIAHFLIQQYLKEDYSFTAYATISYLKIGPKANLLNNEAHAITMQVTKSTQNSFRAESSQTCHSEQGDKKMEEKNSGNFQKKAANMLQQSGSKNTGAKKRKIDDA
# How it was run: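 50 nM RECQ1T1 preincubated 15 min with compound in Tris pH 8.0 buffer with MgCl2, DTT, Tween-20 and 2.5 ug/ml poly(dI-dC); started with 200 nM TAMRA/BHQ-2 forked duplex and 2 mM ATP. Unwinding read as fluorescence (525/598 nm), two reads 2 h apart.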
# [6] = Quantitative high throughput screen for delayed death inhibitors of the malarial parasite plastid, 96 hour incubation (AID 488745); note: potency is the fitted concentration of half-maximal effect; nearly all actives have a fitted effect of over 70% in size
# How it was run: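 Growth of reporter-bearing P. falciparum in red cells is measured after 96 h with compound, covering two erythrocytic cycles. Luminescence from the integrated luciferase serves as the growth signal.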
# [7] = Quantitative high throughput screen for delayed death inhibitors of the malarial parasite plastid, 48 hour incubation (AID 488752); note: potency is the fitted concentration of half-maximal effect; nearly all actives have a fitted effect of over 65% in size
# How it was run: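 One parasite generation (48 h, 37 C, 5% CO2) of luciferase-reporter P. falciparum in erythrocytes is run with test compound; decreased luminescence indicates inhibited growth.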
# [8] = molecular target: M-phase phosphoprotein 8 (Homo sapiens) (UniProt Q99549); experiment: qHTS Validation Assay for Inhibitors for MPP8 Chromodomain Interactions with Methylated Histone Tails (AID 488949);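 note: AlphaScreen signal from MPP8 chromodomain bound to biotinylated H3K9me3 peptide; top concentration of the series differs between compounds; % is set by controls: 0 for no effect and ±100 for the full control effect; nearly all actives have a fitted effect of over 55% in size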
# Chain of M-phase phosphoprotein 8 (Homo sapiens) (Q99549 whole entry, looked up): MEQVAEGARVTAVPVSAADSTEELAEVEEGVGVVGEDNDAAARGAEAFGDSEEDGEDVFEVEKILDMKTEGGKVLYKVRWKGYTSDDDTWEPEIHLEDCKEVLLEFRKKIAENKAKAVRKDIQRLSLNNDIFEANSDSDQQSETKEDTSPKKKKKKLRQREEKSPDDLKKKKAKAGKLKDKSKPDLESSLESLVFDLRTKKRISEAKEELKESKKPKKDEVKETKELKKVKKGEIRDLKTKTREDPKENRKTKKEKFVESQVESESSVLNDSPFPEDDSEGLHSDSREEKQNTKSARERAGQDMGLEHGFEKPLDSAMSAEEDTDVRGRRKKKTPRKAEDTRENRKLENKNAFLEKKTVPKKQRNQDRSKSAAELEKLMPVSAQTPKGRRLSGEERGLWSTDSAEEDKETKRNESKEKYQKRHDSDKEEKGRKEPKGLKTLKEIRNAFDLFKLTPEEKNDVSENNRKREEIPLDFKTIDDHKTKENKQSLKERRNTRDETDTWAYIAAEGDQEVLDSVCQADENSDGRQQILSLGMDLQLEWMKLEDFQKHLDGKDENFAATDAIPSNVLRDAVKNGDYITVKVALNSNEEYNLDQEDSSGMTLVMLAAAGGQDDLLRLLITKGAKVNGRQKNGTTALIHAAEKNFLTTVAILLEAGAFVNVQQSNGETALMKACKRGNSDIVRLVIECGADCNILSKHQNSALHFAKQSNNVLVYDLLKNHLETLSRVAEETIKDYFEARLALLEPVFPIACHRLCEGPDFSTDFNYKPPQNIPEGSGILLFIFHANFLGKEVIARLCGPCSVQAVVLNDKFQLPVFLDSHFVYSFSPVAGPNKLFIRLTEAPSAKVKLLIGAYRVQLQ
# How it was run: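 MPP8 (50 nM) was preincubated with biotinylated H3(1-18)K9me3 peptide (50 nM) in PBS pH 7.4, 0.01% Tween-20 for 30 min at room temperature, then with compounds for 30 min; binding was detected by AlphaScreen.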
# [9] = molecular target: Transient receptor potential cation channel subfamily V member 1 (Homo sapiens) (UniProt Q8NER1); experiment: HTS Assay for Compounds that Act as Enhancers of the Vanilloid Receptor 1 (AID 488979); note: 0% is about no effect
# Chain of Transient receptor potential cation channel subfamily V member 1 (Homo sapiens) (Q8NER1 whole entry, looked up): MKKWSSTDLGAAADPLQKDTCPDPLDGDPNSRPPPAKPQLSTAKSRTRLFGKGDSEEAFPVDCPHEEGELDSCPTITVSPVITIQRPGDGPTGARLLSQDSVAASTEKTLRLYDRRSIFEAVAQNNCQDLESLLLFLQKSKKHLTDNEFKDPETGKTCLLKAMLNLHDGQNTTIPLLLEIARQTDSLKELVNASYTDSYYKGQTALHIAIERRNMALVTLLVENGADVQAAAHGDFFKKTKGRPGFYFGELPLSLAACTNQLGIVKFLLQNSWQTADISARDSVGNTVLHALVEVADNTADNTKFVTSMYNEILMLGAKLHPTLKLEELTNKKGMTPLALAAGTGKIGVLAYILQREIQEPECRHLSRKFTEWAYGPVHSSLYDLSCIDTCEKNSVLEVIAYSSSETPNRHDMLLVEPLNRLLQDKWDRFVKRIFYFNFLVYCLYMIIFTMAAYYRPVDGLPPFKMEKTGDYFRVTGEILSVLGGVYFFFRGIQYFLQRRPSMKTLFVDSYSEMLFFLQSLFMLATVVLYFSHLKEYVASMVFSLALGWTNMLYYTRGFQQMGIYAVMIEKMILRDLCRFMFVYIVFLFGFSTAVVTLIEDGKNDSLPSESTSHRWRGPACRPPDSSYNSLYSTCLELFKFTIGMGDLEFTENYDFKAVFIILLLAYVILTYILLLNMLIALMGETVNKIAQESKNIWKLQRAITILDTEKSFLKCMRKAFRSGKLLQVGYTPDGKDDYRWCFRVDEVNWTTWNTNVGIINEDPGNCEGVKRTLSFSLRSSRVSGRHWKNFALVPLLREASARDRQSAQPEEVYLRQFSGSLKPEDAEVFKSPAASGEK
# How it was run: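 TRPV1-expressing cells loaded with Fluo-8 calcium dye; compounds added and calcium influx read kinetically for 3 min (agonist phase), then capsaicin at EC20 added and read 2 min more for enhancement. Fluorescence ex 480/em 520 nm.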
# [10] = molecular target: Thyrotropin receptor (Homo sapiens) (UniProt P16473); experiment: qHTS Assay for Antagonists of the Thyroid Stimulating Hormone Receptor (AID 488980); note: 0% is about no effect
# Chain of Thyrotropin receptor (Homo sapiens) (P16473 whole entry, looked up): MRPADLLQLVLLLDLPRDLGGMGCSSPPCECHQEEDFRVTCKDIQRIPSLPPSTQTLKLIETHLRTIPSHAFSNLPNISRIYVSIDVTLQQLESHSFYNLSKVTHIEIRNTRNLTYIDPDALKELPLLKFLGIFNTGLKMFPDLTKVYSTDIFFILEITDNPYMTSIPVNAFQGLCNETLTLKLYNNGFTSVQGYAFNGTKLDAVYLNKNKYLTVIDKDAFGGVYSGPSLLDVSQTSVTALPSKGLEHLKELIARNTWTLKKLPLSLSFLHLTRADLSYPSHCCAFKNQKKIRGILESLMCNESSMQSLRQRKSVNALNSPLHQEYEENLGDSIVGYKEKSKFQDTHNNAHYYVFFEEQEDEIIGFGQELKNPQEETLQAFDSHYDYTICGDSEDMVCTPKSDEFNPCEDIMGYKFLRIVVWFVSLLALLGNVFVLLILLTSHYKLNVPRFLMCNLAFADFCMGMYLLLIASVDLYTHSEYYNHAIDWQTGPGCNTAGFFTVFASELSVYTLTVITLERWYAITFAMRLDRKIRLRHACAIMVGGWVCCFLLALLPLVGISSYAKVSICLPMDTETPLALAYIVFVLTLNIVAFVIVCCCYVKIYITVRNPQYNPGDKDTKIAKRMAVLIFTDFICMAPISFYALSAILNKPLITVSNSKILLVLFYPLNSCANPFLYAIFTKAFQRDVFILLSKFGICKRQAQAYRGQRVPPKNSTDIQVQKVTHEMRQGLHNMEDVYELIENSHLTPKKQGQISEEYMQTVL
# How it was run: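 HEK293 cells transfected with human TSHR, suspended in HEPES-buffered HBSS with 70 uM RO 20-1724, were treated with compounds plus TSH at EC80 (4 nM final). cAMP was measured by competitive HTRF (cryptate anti-cAMP antibody, cAMP-d2 acceptor).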
# [11] = molecular target: Galactokinase (Homo sapiens) (UniProt P51570); experiment: qHTS Validation Assay for Inhibitors of Human Galactokinase (GALK) (AID 493189); note: 0% is about no effect
# Chain of Galactokinase (Homo sapiens) (P51570 whole entry, looked up): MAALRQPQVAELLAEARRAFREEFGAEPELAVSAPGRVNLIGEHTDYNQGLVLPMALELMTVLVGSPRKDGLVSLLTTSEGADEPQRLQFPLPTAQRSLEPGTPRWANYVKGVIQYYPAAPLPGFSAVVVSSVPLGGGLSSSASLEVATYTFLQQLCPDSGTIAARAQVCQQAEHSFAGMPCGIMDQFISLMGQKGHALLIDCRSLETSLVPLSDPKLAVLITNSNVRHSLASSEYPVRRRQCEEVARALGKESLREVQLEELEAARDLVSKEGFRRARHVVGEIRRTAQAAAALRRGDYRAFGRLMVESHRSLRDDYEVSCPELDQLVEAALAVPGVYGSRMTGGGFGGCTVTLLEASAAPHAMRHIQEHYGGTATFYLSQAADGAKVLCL
# How it was run: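 GALK (5 nM) with 35 uM ATP and 100 uM galactose in HEPES pH8.0, MgCl2, NaCl, DTT, BSA; 1 h at room temperature. Residual ATP read by Kinase-Glo Plus luminescence after 10 min.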
# [12] = Validation screen for small molecules that induce DNA re-replication in SW480 colon adenocarcinoma cells (AID 504364); note: 0% is about no effect
# How it was run: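 Cells are treated 48 hr with test compound, stained 40 min with Hoechst at 37 C, and scanned for nuclear fluorescence; compounds inducing re-replication increase nuclei with elevated intensity.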
# [13] = molecular target: DNA dC->dU-editing enzyme APOBEC-3G (Homo sapiens) (UniProt Q9HC16); experiment: qHTS for inhibitors of Vif-A3G interactions: Validation (AID 588379); note: 0% is about no effect
# How it was run: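 HeLa cells stably expressing Vif and A3G-eYFP, 700 cells/well, incubated overnight at 37 deg C, then exposed to compound overnight at 37 deg C. Inhibition of Vif-mediated degradation read as increased yellow fluorescence (Ex 488/Em 500-530) by laser-scanning cytometry.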
# [14] = molecular target: Voltage-gated inwardly rectifying potassium channel KCNH2 (Homo sapiens) (UniProt Q12809); experiment: qHTS Assay for Small Molecule Inhibitors of the Human hERG Channel Activity (AID 588834);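 note: top concentration of the series differs between compounds; % is set by controls: 0 for no effect and ±100 for the full control effect; lower thallium flux fluorescence means stronger hERG block; nearly all actives have a fitted effect of over 50% in size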
# Chain of Voltage-gated inwardly rectifying potassium channel KCNH2 (Homo sapiens) (Q12809 whole entry, looked up): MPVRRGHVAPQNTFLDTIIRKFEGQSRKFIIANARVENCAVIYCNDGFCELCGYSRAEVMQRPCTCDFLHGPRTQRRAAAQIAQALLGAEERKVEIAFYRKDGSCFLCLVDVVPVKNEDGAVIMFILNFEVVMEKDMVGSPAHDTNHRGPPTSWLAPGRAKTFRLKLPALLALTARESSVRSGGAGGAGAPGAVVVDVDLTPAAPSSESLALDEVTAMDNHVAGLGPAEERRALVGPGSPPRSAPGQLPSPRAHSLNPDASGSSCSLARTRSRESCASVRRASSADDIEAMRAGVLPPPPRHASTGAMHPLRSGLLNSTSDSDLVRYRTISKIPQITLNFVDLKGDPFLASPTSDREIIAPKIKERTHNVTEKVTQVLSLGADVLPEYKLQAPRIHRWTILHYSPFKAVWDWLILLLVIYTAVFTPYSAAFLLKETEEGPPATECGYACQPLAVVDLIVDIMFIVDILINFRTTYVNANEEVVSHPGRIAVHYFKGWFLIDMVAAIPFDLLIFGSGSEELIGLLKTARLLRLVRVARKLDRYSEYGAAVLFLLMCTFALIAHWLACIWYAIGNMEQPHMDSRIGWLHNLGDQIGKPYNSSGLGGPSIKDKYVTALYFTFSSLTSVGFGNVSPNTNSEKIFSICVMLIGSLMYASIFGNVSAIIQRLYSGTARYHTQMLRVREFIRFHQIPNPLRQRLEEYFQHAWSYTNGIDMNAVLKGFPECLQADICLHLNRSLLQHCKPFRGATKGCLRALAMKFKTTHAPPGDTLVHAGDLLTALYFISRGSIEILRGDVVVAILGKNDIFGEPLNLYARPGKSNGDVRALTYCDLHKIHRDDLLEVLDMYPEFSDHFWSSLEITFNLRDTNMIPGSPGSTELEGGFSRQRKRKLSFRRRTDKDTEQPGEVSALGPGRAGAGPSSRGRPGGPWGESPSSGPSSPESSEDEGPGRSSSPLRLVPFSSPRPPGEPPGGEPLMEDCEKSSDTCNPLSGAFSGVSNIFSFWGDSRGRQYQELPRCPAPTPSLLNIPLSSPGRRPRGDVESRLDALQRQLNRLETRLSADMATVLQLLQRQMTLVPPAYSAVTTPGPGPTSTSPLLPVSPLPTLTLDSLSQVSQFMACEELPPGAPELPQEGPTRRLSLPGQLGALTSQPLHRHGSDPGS
# How it was run: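 U2OS cells transduced with hERG via BacMam (MOI ~100), plated 2000/well, loaded with FluxOR thallium dye, compound ~10 min, then stimulation buffer; fluorescence decrease read kinetically; AC50 from Hill fits.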
# [15] = qHTS profiling for inhibitors of Plasmodium falciparum (3D7) proliferation (AID 743322);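 note: infected erythrocytes exposed to compound for 72 h before lysis; 100% = DMSO vehicle wells and 0% = 0.29 µM artemisinin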; conditions: P. falciparum 3D7 proliferation; at 28.7 µM (top of the series)
# How it was run: (§1)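 Erythrocytes infected with P. falciparum (0.3% parasitemia, 2.5% hematocrit) incubated with compounds 72 h at 37 C, 5% CO2. Lysis with saponin/Triton buffer containing SYBR Green I, overnight at room temperature in the dark; DNA fluorescence (485/535 nm) normalised to 0.29 uM artemisinin and DMSO.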
# [16] = qHTS profiling for inhibitors of Plasmodium falciparum (DD2) proliferation (AID 743323; call rule not given here); conditions: lower = more inhibition; at 28.7 µM (top of the series)
# How it was run: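 SYBR Green fluorescence (ex 485, em 535 nm) of lysed cultures gives parasite DNA content; wells normalized to artemisinin (0.29 uM) and DMSO controls. Infected red cells: 0.3% parasitemia, 2.5% hematocrit, 72 h, 37 C.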
# [17] = qHTS profiling for inhibitors of Plasmodium falciparum (HB3) proliferation (AID 743324); conditions: Plasmodium falciparum HB3 blood-stage proliferation; at 28.7 µM (top of the series);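 note: 100% = DMSO vehicle wells and 0% = artemisinin-treated control wells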
# How it was run: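 P. falciparum HB3 grown in erythrocytes (0.3% parasitemia, 2.5% hematocrit final) with compound for 72 h at 37 C, 5% CO2. Parasite DNA detected by SYBR Green after saponin/triton lysis overnight; normalized to 0.29 uM artemisinin and DMSO.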
# [18] = qHTS profiling of the MIPE4 collection as inhibitors of Plasmodium falciparum (3D7) proliferation (AID 743344; call rule not given here;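 note: scaled between DMSO vehicle wells and 0.29 µM artemisinin as full inhibition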); conditions: P. falciparum 3D7 in erythrocytes, SYBR Green DNA fluorescence, 72 h; at 28.5 µM (top of the series)
# How it was run: as §1
# [19] = qHTS profiling of the MIPE4 collection as inhibitors of Plasmodium falciparum (DD2) proliferation (AID 743345; call rule not given here); conditions: P. falciparum Dd2 in erythrocytes, SYBR Green DNA, 72 h; at 28.5 µM (top of the series)
# How it was run: as §1
# [20] = qHTS profiling of the MIPE4 collection as inhibitors of Plasmodium falciparum (DD2) proliferation (Rep 2) (AID 743346; call rule not given here); conditions: P. falciparum Dd2 in erythrocytes, SYBR Green DNA, 72 h; at 28.5 µM (top of the series)
# How it was run: as §1
# [21] = qHTS profiling of the MIPE4 collection as inhibitors of Plasmodium falciparum (HB3) proliferation (AID 743347; call rule not given here;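 note: plate controls were DMSO vehicle wells for no effect and artemisinin wells for full effect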); conditions: P. falciparum HB3 in erythrocytes, SYBR Green DNA, 72 h; at 28.5 µM (top of the series)
# How it was run: as §1
# [22] = test system: Zika virus NS2B-NS3 protease; experiment: Primary screen GU AMC qHTS for Zika virus inhibitors (AID 1347154);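 note: 0% = no-inhibitor control and -100% = no-enzyme control; nearly all actives have a fitted effect of over 70% in size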
# How it was run: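 Unlinked Zika NS2B hydrophilic domain/NS3 protease domain noncovalent complex (25 nM final) in 10 mM Tris-HCl pH 8.0, 0.01% Tween 20, with AMC peptide substrate. Fluorescence (ex 340, em 450 nm) change over 15 min, room temperature; percent inhibition fitted to 4-parameter Hill equation.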
# [23] = Primary qHTS for small molecule stabilizers of the endoplasmic reticulum resident proteome: Secreted ER Calcium Modulated Protein (SERCaMP) assay (AID 1508630); note: % is set by controls: 0 for no effect and ±100 for the full control effect
# How it was run: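 GLuc-SERCaMP-expressing SH-SY5Y cells, pretreated 16 h with compound, are challenged with thapsigargin to empty ER calcium stores; after 4 h, coelenterazine is added directly to the medium and luminescence is imaged.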
structure (smiles),measurement,setting,value
COc1cc2c(cc1C(F)(F)F)N(C(=O)Nc1cc(F)cc(-c3cccnc3)c1)CC2,Potency,[1],6.31 µM (active)
same,Potency,[2],2.24 µM (active)
same,Potency,[3],1.26 µM (active)
same,outcome,[4],inactive
same,Potency,[5],inactive
same,Potency,[6],1.85 µM (active)
same,Potency,[7],2.94 µM (active)
same,Potency,[8],inactive
same,outcome,[9],inactive
same,outcome,[10],inactive
same,outcome,[11],inactive
same,outcome,[12],inactive
same,Potency,[13],inactive
same,Potency,[14],inactive
same,remaining parasite growth % (stronger effect = lower value),[15],-1.39%
same,"activity, percent of control",[16],5.68%
same,"remaining proliferation (% of control), lower = more inhibition",[17],-0.36%
same,"parasite growth, % of DMSO control",[18],6.27%
same,"parasite growth remaining, % of DMSO control (lower = more inhibition)",[19],15.3%
same,"parasite growth, % of control (lower = inhibition)",[20],34.1%
same,"growth, % of control",[21],3.34%
same,Potency,[22],inactive
same,Potency,[23],inactive
